Test results from PubChem BioAssay AID1159580 (chemical genetic matrix, 2015).
Values joined by “and” are separate entries in the source; they are usually repeats but may differ in a detail not shown here. Identical values can stand only once. The whole screen tested about 5,500 compounds, of which about 2,000 (36%) were called active. About 18% were inconclusive and are not listed. Rule as the data show it: active = normalized growth mostly below about 0.91 (no sharp cut-off); inconclusive = no clear call, values can overlap the other calls; inactive = mostly above about 0.92. This is one part of the list.

Test: chemical genetic growth profiling, strain panel (AID 1159580);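 also: tested at 20 µM; growth read once vehicle control cultures reached saturation at 30 °C; 1 = growth at the plate median or of vehicle wells; lower values mean less growth of the strain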
Conditions: S. cerevisiae deletion strains, growth OD

Measured: normalized growth

CC(=O)Nc1c(I)cc(I)c(C(=O)O)c1I
inactive: locus YAL013W, strain DEP1, hits give low values 0.992 | locus YAL021C, strain ccr4, hits give low values 0.986 | locus YAL026C, strain drs2, hits give low values 0.995 | locus YAL030W, strain snc1, hits give low values 0.978 | locus YBL061C, strain skt5, hits give low values 0.974 | locus YBR009C, strain hhf1, hits give low values 0.992 | locus YBR021W, strain FUR4, hits give low values 1.02 | locus YBR023C, strain chs3, hits give low values 0.979 | locus YBR171W, strain sec66, hits give low values 0.967 | locus YBR229C, strain ROT2, hits give low values 0.983 | locus YBR231C, strain swc5, hits give low values 0.971 | locus YBR279W, strain paf1, hits give low values 0.985 | locus YCL011C, strain gbp2, hits give low values 0.994 | locus YCL016C, strain dcc1, hits give low values 0.994 | locus YCL029C, strain bik1, hits give low values 0.994 | locus YCL069W, strain vba3, hits give low values 0.98 | locus YCR088W, strain abp1, hits give low values 0.978 | locus YDL005C, strain med2, hits give low values 0.967 | locus YDL035C, strain GPR1, hits give low values 1.01 | locus YDL040C, strain nat1, hits give low values 0.976 | locus YDL074C, strain BRE1, hits give low values 1.02 | locus YDL101C, strain DUN1, hits give low values 0.99 | locus YDL134C, strain PPH21, hits give low values 0.983 | locus YDL185W, strain tfp1, hits give low values 0.987 | locus YDL192W, strain arf1, hits give low values 0.999 | locus YDR001C, strain nth1, hits give low values 0.991 | locus YDR069C, strain doa4, hits give low values 0.959 | locus YDR101C, strain arx1, hits give low values 0.995 | locus YDR137W, strain rgp1, hits give low values 0.967 | locus YDR150W, strain NUM1, hits give low values 0.996 | locus YDR159W, strain sac3, hits give low values 0.967 | locus YDR162C, strain NBP2, hits give low values 1.02 | locus YDR195W, strain ref2 0.91 | locus YDR297W, strain sur2, hits give low values 0.994 | locus YDR318W, strain mcm21, hits give low values 0.995 | locus YDR334W, strain swr1, hits give low values 0.976 | locus YDR335W, strain msn5, hits give low values 0.988 | locus YDR388W, hits give low values 0.988 | locus YDR392W, strain spt3, hits give low values 1.03 | locus YDR502C, strain sam2, hits give low values 0.996 | locus YEL003W, strain gim4, hits give low values 0.978 | locus YEL037C, strain rad23, hits give low values 0.975 | locus YEL061C, strain CIN8 (second series), hits give low values 0.966 | locus YEL061C, strain CIN8, hits give low values 0.999 | locus YER015W, strain faa2, hits give low values 0.99 | locus YER016W, strain bim1, hits give low values 0.979 | locus YER110C, hits give low values 0.989 | locus YER111C, strain swi4, hits give low values 0.981 | locus YER155C, strain BEM2 (second series), hits give low values 0.977 | locus YER155C, strain BEM2, hits give low values 0.986 | locus YER167W, strain BCK2, hits give low values 0.992 | locus YFR010W, strain ubp6, hits give low values 0.965 | locus YGL078C, strain dbp3, hits give low values 0.995 | locus YGL086W, strain mad1, hits give low values 0.981 | locus YGL167C, strain pmr1, hits give low values 0.971 | locus YGL173C, strain kem1, hits give low values 0.99 | locus YGL227W, strain vid30, hits give low values 0.971 | locus YGL240W, strain doc1, hits give low values 0.974 | locus YGL248W, strain PDE1, hits give low values 0.986 | locus YGL253W, strain hxk2, hits give low values 0.979 | locus YGR078C, strain PAC10, hits give low values 1.05 | locus YGR135W, strain pre9, hits give low values 0.994 | locus YGR229C, strain SMI1, hits give low values 1.06 | locus YGR252W, strain gcn5, hits give low values 0.986 | locus YHR013C, strain ard1, hits give low values 0.987 | locus YHR027C, strain rpn1, hits give low values 0.982 | locus YHR030C, strain SLT2, hits give low values 0.991 and 1.01 | locus YHR079C, strain IRE1 (second series), hits give low values 0.998 | locus YHR079C, strain IRE1, hits give low values 1 | locus YHR094C, strain hxt1, hits give low values 0.989 | locus YHR129C, strain ARP1, hits give low values 0.991 | locus YHR142W, strain chs7, hits give low values 0.987 | locus YHR200W, strain rpn10, hits give low values 0.991 | locus YIL066C, strain RNR3, hits give low values 1 | locus YIL073C, strain SPO22, hits give low values 1.01 | locus YIL125W, strain kgd1, hits give low values 0.992 | locus YIR030C, strain dcg1, hits give low values 0.992 | locus YJL092W, strain hpr5, hits give low values 0.973 | locus YJL095W, strain BCK1 (second series), hits give low values 0.978 | locus YJL095W, strain BCK1, hits give low values 1.01 | locus YJL115W, strain asf1, hits give low values 0.963 | locus YJL129C, strain trk1, hits give low values 0.946 | locus YJL134W, strain LCB3, hits give low values 0.994 | locus YJL154C, strain vps35, hits give low values 0.964 | locus YJL164C, strain tpk1, hits give low values 0.995 | locus YJL166W, strain qcr8, hits give low values 0.971 | locus YJL168C, strain set2, hits give low values 0.99 | locus YJL187C, strain SWE1 (second series), hits give low values 0.995 | locus YJL187C, strain SWE1, hits give low values 0.983 | locus YJR043C, strain POL32, hits give low values 1.03 | locus YJR066W, strain TOR1, hits give low values 0.963
